This note sets out measurements from US20200071711, “MODULAR CONSTRUCTION OF SYNTHETIC GENE CIRCUITS IN MAMMALIAN CELLS USING MATHEMATICAL MODELING OF CLOSED LOOP TRANSCRIPTIONAL REPRESSORS” (Tsinghua University, published 2020).

One assay concerns the target T1, TALER23 (synthetic, UniProt P14727 SEQ:1-806).
T1 chain: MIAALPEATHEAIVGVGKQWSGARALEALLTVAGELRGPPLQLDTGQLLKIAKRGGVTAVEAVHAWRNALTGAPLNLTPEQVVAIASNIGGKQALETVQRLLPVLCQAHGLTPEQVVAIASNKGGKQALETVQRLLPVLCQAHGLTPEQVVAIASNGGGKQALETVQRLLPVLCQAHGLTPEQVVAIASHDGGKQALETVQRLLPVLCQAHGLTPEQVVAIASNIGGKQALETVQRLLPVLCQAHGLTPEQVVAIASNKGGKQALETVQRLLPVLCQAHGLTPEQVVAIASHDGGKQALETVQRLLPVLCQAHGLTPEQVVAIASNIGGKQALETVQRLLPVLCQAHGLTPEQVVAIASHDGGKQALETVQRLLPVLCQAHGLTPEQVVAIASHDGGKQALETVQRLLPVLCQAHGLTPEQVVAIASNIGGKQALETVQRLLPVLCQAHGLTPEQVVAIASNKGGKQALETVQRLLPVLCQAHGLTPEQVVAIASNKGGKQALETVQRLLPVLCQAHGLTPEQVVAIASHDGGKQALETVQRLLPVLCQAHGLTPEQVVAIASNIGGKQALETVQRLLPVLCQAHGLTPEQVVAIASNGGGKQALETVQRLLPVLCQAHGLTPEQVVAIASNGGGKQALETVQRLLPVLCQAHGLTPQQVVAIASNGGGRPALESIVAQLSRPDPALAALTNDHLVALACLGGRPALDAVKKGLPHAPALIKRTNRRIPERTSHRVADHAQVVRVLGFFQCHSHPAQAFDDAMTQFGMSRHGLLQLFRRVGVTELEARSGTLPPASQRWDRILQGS
Nature of the assay: cell_activity; HEK293, two sites flanking CMVmini. As to conditions: tags: EYFP-2A upstream, SV40 NLS; dsDNA, one strand shown.

For a further assay, the target named is T2, TALER22 (synthetic, UniProt P14727 SEQ:1-806).
T2 chain: T1 chain
Nature of the assay: cell_activity; HEK293, two sites flanking CMVmini. As to conditions: tags: EYFP-2A upstream, SV40 NLS; dsDNA, one strand shown.

As to TCCGGATGCTCCTCTTAAT, in the assay with TALER23, the binding signal is 2.2 fold repression.

Turning to TAGTCAGCACCAGGCATTT, in the assay with TALER22, the binding signal came to 4.66 fold repression.
